Assay outcomes from PubChem BioAssay.
TDP1 cell noCPT = qHTS for Inhibitors of human tyrosyl-DNA phosphodiesterase 1 (TDP1): qHTS in cells in absence of CPT | AID 686978, 2013 | Potency, µM (top dose mostly 46.2 µM), inactives show top-dose activity change, negative = growth inhibition, usual class: inhibitors | 15% of 420,000 active | DT40 Tdp1-/- hTDP1 cells, no CPT, ATP luminescence, 48 h; also: potency is read from the fitted curve at half-maximal effect; nearly all actives have a fitted effect of over 55% in size
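A cellular qHTS used chicken DT40 cells lacking endogenous Tdp1 but carrying stably transfected human TDP1. Compounds were applied without camptothecin, and cell growth kinetics were judged by ATP-dependent luminescence after ≥48 hr.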
HT1080-NT tox = kills 2HG-producing HT-1080-NT fibrosarcoma cells. AID 686970. Potency, µM (titrated, usually from 46.1 µM), without a hit: at the highest dose activity, negative = less viability, most hits filed as cytotoxic. HT-1080-NT fibrosarcoma viability, CellTiter-Glo ATP luminescence, 48 h. 1.6% of 360,000 active;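 also: NT is the 2HG producing partner of a matched IDH1 knockdown line; potency is read from the fitted curve at half-maximal effect; 0% = DMSO-treated cells and -100% = media-only wells without cells; nearly all actives have a fitted effect of over 55% in size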
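750 cells/well, RPMI + 5% FBS; 2 h settle, compound pin-transfer, 48 h at 37 degrees C. CellTiter-Glo 10 min RT, luminescence. Normalized to DMSO and media-only wells.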
DT40 TDP1 CPT = growth inhibition of DT40 Tdp1-/-;hTDP1 cells with camptothecin (screen for TDP1 inhibitors); chicken DT40 Tdp1-/-;hTDP1 cells + 20 nM CPT, ATP luminescence, 48 h; Potency, µM (series often up to 46.2 µM), for inactives: at the highest dose activity change, negative = growth inhibition, usual class: inhibitors; 12% of 420,000 active; also: potency is read from the fitted curve at half-maximal effect; nearly all actives have a fitted effect of over 55% in size
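Chicken DT40 Tdp1-/- cells complemented with human TDP1, 400 cells/well, exposed to compounds plus 20 nM camptothecin for at least 48 h at 37 C; viability read as ATP content by CellTiter-Glo luminescence.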
HT1080 IDH1KD tx = toxicity to HT-1080 IDH1 knockdown cells (counter line); 2% of 360,000 active; Potency, µM (titrated, usually from 46.1 µM), inactives show top-dose activity, negative = toxicity, usual class: cytotoxic; AID 686971; HT-1080 IDH1 knockdown viability, ATP luminescence, 48 h;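 also: potency is read from the fitted curve at half-maximal effect; 0% = DMSO wells and -100% = cell-free medium wells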
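Cytotoxicity counter-line: IDH1KD HT-1080, 48 h, CellTiter-Glo. Curves classed by r2, magnitude and activity.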
ALOX12 inh = inhibitors of human 12S-lipoxygenase ALOX12; P18054; purified 12hLO, xylenol orange hydroperoxide absorbance; Potency, µM (titrated, usually from 108 µM), for inactives: top-dose activity change, negative = inhibition, usual class: inhibitors; 1.1% of 580,000 active; also: potency is read from the fitted curve at half-maximal effect
Target sequence (P18054 whole entry, looked up): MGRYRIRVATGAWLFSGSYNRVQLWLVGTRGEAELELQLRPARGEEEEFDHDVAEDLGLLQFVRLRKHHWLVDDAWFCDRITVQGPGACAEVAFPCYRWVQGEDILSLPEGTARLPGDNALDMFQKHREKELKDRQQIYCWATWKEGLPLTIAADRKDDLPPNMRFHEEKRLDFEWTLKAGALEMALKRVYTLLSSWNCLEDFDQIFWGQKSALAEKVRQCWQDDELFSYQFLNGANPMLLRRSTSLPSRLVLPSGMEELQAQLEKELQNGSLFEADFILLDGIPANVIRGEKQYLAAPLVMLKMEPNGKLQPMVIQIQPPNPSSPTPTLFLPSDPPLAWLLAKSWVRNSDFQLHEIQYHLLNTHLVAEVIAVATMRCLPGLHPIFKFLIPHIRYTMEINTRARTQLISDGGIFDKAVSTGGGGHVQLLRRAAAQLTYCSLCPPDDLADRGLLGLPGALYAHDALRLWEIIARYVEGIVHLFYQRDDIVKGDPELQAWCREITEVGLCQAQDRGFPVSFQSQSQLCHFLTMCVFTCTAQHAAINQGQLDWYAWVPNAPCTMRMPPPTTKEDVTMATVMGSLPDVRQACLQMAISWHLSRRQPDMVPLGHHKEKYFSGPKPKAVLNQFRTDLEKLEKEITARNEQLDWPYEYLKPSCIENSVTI
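Hydroperoxide product was detected by ferrous iron/xylenol orange as the 573 to 405 nm absorbance ratio. Arachidonic acid at 40 uM (final) was turned over for 30 min at room temperature by 150 nM human 12hLO, pH 7.0 Hepes buffer, after 15 min compound preincubation.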
IL1B secr inh = inhibitors of inflammasome signaling (IL-1 beta secretion). THP-1 LPS/ATP IL-1B secretion, AlphaLISA, 16 h; active compounds read low. activity change, % at 57.5 µM. 4.7% of 360,000 active; in the data active = activity change below about -50%; inconclusive = mostly about -30% to -49%
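THP-1 cells pretreated 1 hr with compounds (up to 57.5 uM final), then stimulated with LPS (250 ng/mL final) plus ATP (1.25 mM final); secreted IL-1B measured by AlphaLISA after 16 hr, decreased signal indicating inhibition.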
Numbers without * were called inactive; ? = inconclusive; . = no result shown; [ ] = dose if it differs, or a comment. The sample as a whole holds a higher share of hits than the screen did. Unless noted, calls follow the shape of the dose curve; as a rule, active = well fitted curve in the direction sought with a large enough effect; inconclusive = small, poorly fitted or top-dose-only effect, or another doubt; inactive = no such curve, though single readings can be large; an effect the other way counts as inactive or inconclusive. Unless noted, % is scaled to controls: 0 for no effect and ±100 for the full control effect.

SMILES	TDP1 cell noCPT	HT1080-NT tox	DT40 TDP1 CPT	HT1080 IDH1KD tx	ALOX12 inh	IL1B secr inh
CN1CCN(c2cc3c(c4c2[nH]c2ccccc24)C(=O)CC(C)(C)C3)CC1	16.4µM*	-9.2%	?	-25.8%	39.8µM*	-64.7*
C=CCn1c(-n2nc(C)c(C)c2C)nc2c1c(=O)n(CC)c(=O)n2C	.	.	.	.	-25.3%	.
CCC(C)NC(=O)/C=C1\Sc2ccccc2NC1=O (configuration not stated)	?	27.6%	-12.3%	7.0%	9.0%	-61.0*
CC(C)(C)c1ccc(CC(=O)N2CCC2(C)C(=O)Nc2cccc3ccccc23)cc1 (configuration not stated)	?	?	?	?	-28.4%	12.3
CCc1nc(C)c(C(=O)NCc2cccnc2Oc2ccc(F)c(F)c2)o1	.	.	.	.	17.9%	.
COc1ccc([N+](=O)[O-])cc1-c1[nH]c(-c2ccc(C(=O)O)cc2)nc1-c1ccccc1	-0.6%	14.4%	-6.2%	-0.9%	0.0%	30.7
COCCNC(=O)C[C@@H]1C[C@H]2O[C@H](CNC(=O)Nc3ccc(OC)cc3)[C@@H](O)[C@H]2O1	.	.	.	.	-5.0%[176 µM]	.
CCOc1ccc(Nc2nc3ccccc3n3cnnc23)cc1	23.1µM*	-1.7%	?	1.6%	5.5%	0.0
Cc1ncc(-c2ccc(C)c(S(=O)(=O)Nc3cccc(C)c3C)c2)o1	.	.	.	.	3.3%	.
CC(C)(C)N=Cc1c(O)ccc2oc3c(c12)CCCC3	-0.9%	?	-12.4%	0.0%	-28.7%	42.3
CCC(=O)Nc1ccc2nc(SCc3ccc(F)cc3)sc2c1	.	.	.	.	14.1µM*	.
Cc1cccc(-c2noc([C@@H]3Cc4nc[nH]c4CN3)n2)c1	.	.	.	.	43.4%[176 µM]	.
Cc1oc(-c2ccccc2)nc1C(=O)NC1CCCCCC1	.	.	.	.	-20.5%	.
CCCCCCC(C)NC(=O)Cc1cccs1 (configuration not stated)	.	.	.	.	-24.7%	.
CC(=O)N1C[C@@H]2CCCN3CCC[C@@H]([C@H]23)[C@H]1CCCC(=O)NCCC1CCN(C(C)C)CC1	.	.	.	.	171.3%	.
O=C1CC(c2ccccc2Oc2cccc(Cl)c2)C(n2cncn2)C(=O)C1C1NCCc2ccccc21 (configuration not stated)	5.1%	-0.1%	7.4%	-2.2%	31.6µM*	0.0
Cc1nn(-c2nc3ccccc3[nH]2)c(=O)c2ccccc12	2.06µM*	1.46µM*	1.84µM*	1.46µM*	21.4%	-15.8
CCC(CC)NC(=O)O[C@H]1CC[C@@]23CCCN2C(=O)CCC[C@H]3[C@H]1Cc1ccccc1	.	.	.	.	0.4%	.
COC(=O)CNC(=O)c1cc(-c2ccncc2)nc2ccc(C)cc12	3.2%	2.0%	-1.1%	1.3%	0.0%	?
CC[n+]1c(/C=C/c2ccc(OC(C)=O)c(OC)c2)ccc2ccccc21	18.4µM*	-0.4%	16.4µM*	4.0%	?	-85.2*
Cc1cccc(C)c1NC(=O)CN1CCN(C(=O)CNC(=O)Cc2cccc3ccccc23)CC1	14.6µM*	-16.3%	?	2.9%	-16.7%	2.7
O=C(NCC1CCCO1)C(c1cccs1)N(Cc1cccs1)C(=O)c1ccc(-c2ccccc2)[nH]1 (configuration not stated)	?	-23.5%	13µM*	?	-14.7%	?
Cc1ccc(N2CC(NC(=O)/C=C\c3ccc4c(c3)OCO4)CC2=O)cc1C (configuration not stated)	?	.	?	.	-16.2%	.
CC(=O)Nc1ccc(-c2ccnc3c2CC(C(=O)Nc2ccc(C(C)C)cc2)O3)cc1 (configuration not stated)	?	?	?	-26.1%	-50.3%	-23.3
COCc1nc2cccnc2n1C1CCN(S(=O)(=O)c2ccc(Cl)s2)CC1	.	.	.	.	0.5%	.
CS(=O)(=O)c1ccccc1C(=O)Nc1ccc(-c2nc3ccccc3o2)cc1	23.1µM*	1.1%	?	-1.6%	6.1%	31.4
Cc1c(N=Cc2c(O)n(Cc3ccco3)c(=O)c3ccccc23)c(=O)n(-c2ccccc2)n1C	?	-22.9%	20.6µM*	1.0%[9.24 µM]	9.1%	5.2
COc1ccc(N2CC(C(=O)Nc3ccccc3-c3nc(-c4ccc(C)cc4)no3)CC2=O)cc1 (configuration not stated)	-7.3%	.	-3.4%	.	-14.9%	.
COc1ccc(CC2C(=O)NC(C)C(=O)N(C)C3Cc4ccc(cc4)Oc4cc(ccc4O)CC(C(=O)NC(C)C(=O)NC(C)C(=O)N2C)N(C)C3=O)cc1 (configuration not stated)	0.164µM*	0.326µM*	0.0184µM*	0.164µM*	-24.2%	-99.7*
CCc1cc2c(=O)c(-c3nc4ccccc4[nH]3)coc2c(CN2CCCCC2C)c1O (configuration not stated)	10.3µM*	-26.8%	?	?	-29.8%	-28.5
